Test results: PubChem BioAssay
Active and inactive are the calls of the source.

Columns and labels:
[1] = small molecules captured by biotinylated probe aFSTL3 – biochemical, small-molecule microarray, fluorescence 635/667, stem cell growth factor project, primary screen (AID 1064); conditions: higher = more signal;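 note: measures binding of the biotinylated anti-FSTL3 antibody to printed compounds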
[2] = binders from COS7 lysate, DM2A8 probe, primary screen, torsin A project, cell lysate, small-molecule microarray, fluorescence 635/667 (AID 1065); conditions: higher = more signal, COS7 lysate expressing mutant human TOR1A
[3] = small molecules captured by biotinylated probe aFGF2 – biochemical, small-molecule microarray, fluorescence 635/667, stem cell growth factor project, primary screen (AID 1067); conditions: higher = more signal;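 note: measures binding of biotinylated aFGF2 protein to printed compounds on slides; z-score merges feature fluorescence and signal-to-noise across triplicate slides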
[4] = small molecules captured by biotinylated probe aFGF10 – biochemical, small-molecule microarray, fluorescence 635/667, stem cell growth factor project, primary screen (AID 1071); conditions: higher = more signal;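 note: score merges 667 nm spot intensity and signal to noise from triplicate slides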
[5] = target: Neurogenic locus notch homolog protein 2 (Homo sapiens) (UniProt Q04721); experiment: small molecules binding Notch2 protein – biochemical, small-molecule microarray, 635 nm fluorescence, stem cell growth factors, primary screen (AID 1073); conditions: higher = more signal
[6] = target: Pro-neuregulin-1, membrane-bound isoform (Homo sapiens) (UniProt Q02297); experiment: small molecules binding neuregulin-1 protein – biochemical, small-molecule microarray, fluorescence 635/667, psychiatric disease protein project, primary screen (AID 1075); conditions: NRG1 binding, 635 nm fluorescence, higher = more signal;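 note: score combines 667 nm spot fluorescence with signal to noise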
[7] = test system: Neuregulin-1 EGF-like domain; experiment: small molecules binding NRG1 EGF domain – biochemical, small-molecule microarray, 635 nm fluorescence, primary screen (AID 1081); conditions: higher = more signal;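 note: binding of the protein to compounds printed on small-molecule microarray slides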
[8] = FRG1 expression reporter modulators in myotubes – cell-based, C2C12 myotubes, firefly/Renilla luciferase, luminescence, FRG1 inhibition for FSHD, primary screen (AID 1084); conditions: FRG1 promoter luciferase, higher = more signal, called active from +8 up or from −8 down
[9] = small molecules captured by biotinylated probe aFST – biochemical, small-molecule microarray, fluorescence 635/667, stem cell growth factor project, primary screen (AID 1086); conditions: higher = more signal;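 note: score merges 667 nm fluorescence with signal-to-noise of each printed compound spot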
[10] = binders of probe aHhip on microarray, primary screen, stem cell growth factor project, biochemical, small-molecule microarray, fluorescence 635/667 (AID 1087); conditions: higher = more signal;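 note: score merges spot fluorescence at 667nm with spot signal to noise ratio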
[11] = test system: PRMT1 (protein arginine N-methyltransferase 1); experiment: small molecules binding arginine methyltransferase PRMT1 – biochemical, small-molecule microarray, 635 nm fluorescence, primary screen (AID 1088); conditions: higher = more signal;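 note: binding of Prmt1 protein to compounds spotted on small-molecule microarray slides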
[12] = growth effects on S. cerevisiae YJM789 – YJM789 clinical isolate, OD600, 24 h, basal, primary screen (AID 1089); conditions: higher = more signal, called active from +8 up or from −8 down;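 note: growth of clinical yeast isolate S. cerevisiae YJM 789 seeded 1000 cells per well; test concentration not given here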
[13] = S. pombe growth modifiers, basal conditions – strain 972, OD600, 24 h, no modulator, primary screen (AID 1090);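 note: basal condition with compound alone and no growth modifier present; test concentration not given here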; conditions: S. pombe 972 growth, higher = more signal, called active from +8 up or from −8 down
[14] = budding yeast growth modifiers under rapamycin – strain BY4716, OD600, 96 h, primary screen (AID 1091); note: test concentration not given here; conditions: S. cerevisiae BY4716 + rapamycin, higher = more signal, called active from +8 up or from −8 down
[15] = target: Torsin-1A-interacting protein 2 (Homo sapiens) (UniProt Q8NFQ8); experiment: small molecules binding lysate-expressed LULL1 – cell lysate, human LULL1 lysate, 635/667 nm fluorescence, primary screen (AID 1092); conditions: small-molecule microarray, hLULL1 lysate binding, 635 nm fluorescence; higher = more signal;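 note: probe is lysate of COS7 cells overexpressing human LULL1; score merges per-feature 667 nm fluorescence with signal-to-noise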
[16] = optical density change of DRC41 E. coli – strain DRC41, OD650, 24 h, E. coli filamentation project, primary screen (AID 1093);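 note: MC1000 strain lacking acrAB efflux and sulA so SOS filamentation is blocked; test concentration not given here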; conditions: E. coli DRC41 growth, higher = more signal, called active from +8 up or from −8 down
[17] = probe aLefty2 binding to arrayed compounds – biochemical, biotinylated probe, 635/667 nm fluorescence, primary screen (AID 1094); conditions: small-molecule microarray, higher = more signal;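 note: score merges spot fluorescence near 667 nm with spot signal-to-noise ratio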
[18] = test system: Noggin (protein binding on small-molecule microarray); experiment: small molecules binding Noggin protein – biochemical, 635/667 nm fluorescence, primary screen (AID 1095); conditions: 635 nm fluorescence, higher = more signal;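 note: score merges 667 nm feature fluorescence with signal to noise over triplicate slides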
[19] = target: Neurogenic locus notch homolog protein 3 (Homo sapiens) (UniProt Q9UM47); experiment: small molecules binding NOTCH3 protein – biochemical, 635/667 nm fluorescence, primary screen (AID 1096); conditions: small-molecule microarray, 635 nm fluorescence, higher = more signal
[20] = probe aEGFR binding to arrayed compounds – biochemical, biotinylated probe, 635/667 nm fluorescence, primary screen (AID 1097); conditions: small-molecule microarray, higher = more signal;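 note: probe is a biotinylated anti-EGFR antibody binding compounds printed on slides; score combines fluorescence near 667 nm and signal to noise of each spot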

Sequence of Torsin-1A-interacting protein 2 (Homo sapiens) (Q8NFQ8 whole entry, looked up): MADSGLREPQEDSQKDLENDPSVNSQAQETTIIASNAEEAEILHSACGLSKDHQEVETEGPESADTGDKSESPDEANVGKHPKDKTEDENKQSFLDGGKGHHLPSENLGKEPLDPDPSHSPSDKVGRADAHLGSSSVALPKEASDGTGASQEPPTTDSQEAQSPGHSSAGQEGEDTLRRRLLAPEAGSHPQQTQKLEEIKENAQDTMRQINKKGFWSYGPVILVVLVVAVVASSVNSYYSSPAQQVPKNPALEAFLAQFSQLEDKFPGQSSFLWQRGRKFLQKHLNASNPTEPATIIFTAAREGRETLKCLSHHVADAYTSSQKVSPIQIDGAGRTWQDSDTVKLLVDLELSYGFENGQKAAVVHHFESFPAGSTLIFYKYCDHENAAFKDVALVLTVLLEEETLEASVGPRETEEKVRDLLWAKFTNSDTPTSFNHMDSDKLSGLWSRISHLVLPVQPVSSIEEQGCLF
Sequence of Pro-neuregulin-1, membrane-bound isoform (Homo sapiens) (Q02297 whole entry, looked up, the tested form may be a part, canonical isoform): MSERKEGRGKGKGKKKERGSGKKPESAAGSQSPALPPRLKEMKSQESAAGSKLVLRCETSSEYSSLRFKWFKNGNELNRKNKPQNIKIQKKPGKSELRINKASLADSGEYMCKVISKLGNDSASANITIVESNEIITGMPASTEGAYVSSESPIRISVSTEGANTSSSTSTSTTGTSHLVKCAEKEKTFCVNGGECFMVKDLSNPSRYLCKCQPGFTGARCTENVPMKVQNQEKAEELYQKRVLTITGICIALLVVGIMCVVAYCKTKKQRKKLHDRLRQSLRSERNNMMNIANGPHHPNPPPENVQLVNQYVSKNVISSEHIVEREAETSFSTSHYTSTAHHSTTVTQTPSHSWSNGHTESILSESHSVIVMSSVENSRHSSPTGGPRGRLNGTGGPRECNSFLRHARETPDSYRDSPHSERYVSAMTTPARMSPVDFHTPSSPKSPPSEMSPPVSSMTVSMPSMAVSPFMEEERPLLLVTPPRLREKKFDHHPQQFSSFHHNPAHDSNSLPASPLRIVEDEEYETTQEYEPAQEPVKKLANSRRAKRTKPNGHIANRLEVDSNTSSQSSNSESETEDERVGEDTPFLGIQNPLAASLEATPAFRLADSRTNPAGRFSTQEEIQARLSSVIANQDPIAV
Sequence of Neurogenic locus notch homolog protein 2 (Homo sapiens) (Q04721 whole entry, looked up, canonical isoform): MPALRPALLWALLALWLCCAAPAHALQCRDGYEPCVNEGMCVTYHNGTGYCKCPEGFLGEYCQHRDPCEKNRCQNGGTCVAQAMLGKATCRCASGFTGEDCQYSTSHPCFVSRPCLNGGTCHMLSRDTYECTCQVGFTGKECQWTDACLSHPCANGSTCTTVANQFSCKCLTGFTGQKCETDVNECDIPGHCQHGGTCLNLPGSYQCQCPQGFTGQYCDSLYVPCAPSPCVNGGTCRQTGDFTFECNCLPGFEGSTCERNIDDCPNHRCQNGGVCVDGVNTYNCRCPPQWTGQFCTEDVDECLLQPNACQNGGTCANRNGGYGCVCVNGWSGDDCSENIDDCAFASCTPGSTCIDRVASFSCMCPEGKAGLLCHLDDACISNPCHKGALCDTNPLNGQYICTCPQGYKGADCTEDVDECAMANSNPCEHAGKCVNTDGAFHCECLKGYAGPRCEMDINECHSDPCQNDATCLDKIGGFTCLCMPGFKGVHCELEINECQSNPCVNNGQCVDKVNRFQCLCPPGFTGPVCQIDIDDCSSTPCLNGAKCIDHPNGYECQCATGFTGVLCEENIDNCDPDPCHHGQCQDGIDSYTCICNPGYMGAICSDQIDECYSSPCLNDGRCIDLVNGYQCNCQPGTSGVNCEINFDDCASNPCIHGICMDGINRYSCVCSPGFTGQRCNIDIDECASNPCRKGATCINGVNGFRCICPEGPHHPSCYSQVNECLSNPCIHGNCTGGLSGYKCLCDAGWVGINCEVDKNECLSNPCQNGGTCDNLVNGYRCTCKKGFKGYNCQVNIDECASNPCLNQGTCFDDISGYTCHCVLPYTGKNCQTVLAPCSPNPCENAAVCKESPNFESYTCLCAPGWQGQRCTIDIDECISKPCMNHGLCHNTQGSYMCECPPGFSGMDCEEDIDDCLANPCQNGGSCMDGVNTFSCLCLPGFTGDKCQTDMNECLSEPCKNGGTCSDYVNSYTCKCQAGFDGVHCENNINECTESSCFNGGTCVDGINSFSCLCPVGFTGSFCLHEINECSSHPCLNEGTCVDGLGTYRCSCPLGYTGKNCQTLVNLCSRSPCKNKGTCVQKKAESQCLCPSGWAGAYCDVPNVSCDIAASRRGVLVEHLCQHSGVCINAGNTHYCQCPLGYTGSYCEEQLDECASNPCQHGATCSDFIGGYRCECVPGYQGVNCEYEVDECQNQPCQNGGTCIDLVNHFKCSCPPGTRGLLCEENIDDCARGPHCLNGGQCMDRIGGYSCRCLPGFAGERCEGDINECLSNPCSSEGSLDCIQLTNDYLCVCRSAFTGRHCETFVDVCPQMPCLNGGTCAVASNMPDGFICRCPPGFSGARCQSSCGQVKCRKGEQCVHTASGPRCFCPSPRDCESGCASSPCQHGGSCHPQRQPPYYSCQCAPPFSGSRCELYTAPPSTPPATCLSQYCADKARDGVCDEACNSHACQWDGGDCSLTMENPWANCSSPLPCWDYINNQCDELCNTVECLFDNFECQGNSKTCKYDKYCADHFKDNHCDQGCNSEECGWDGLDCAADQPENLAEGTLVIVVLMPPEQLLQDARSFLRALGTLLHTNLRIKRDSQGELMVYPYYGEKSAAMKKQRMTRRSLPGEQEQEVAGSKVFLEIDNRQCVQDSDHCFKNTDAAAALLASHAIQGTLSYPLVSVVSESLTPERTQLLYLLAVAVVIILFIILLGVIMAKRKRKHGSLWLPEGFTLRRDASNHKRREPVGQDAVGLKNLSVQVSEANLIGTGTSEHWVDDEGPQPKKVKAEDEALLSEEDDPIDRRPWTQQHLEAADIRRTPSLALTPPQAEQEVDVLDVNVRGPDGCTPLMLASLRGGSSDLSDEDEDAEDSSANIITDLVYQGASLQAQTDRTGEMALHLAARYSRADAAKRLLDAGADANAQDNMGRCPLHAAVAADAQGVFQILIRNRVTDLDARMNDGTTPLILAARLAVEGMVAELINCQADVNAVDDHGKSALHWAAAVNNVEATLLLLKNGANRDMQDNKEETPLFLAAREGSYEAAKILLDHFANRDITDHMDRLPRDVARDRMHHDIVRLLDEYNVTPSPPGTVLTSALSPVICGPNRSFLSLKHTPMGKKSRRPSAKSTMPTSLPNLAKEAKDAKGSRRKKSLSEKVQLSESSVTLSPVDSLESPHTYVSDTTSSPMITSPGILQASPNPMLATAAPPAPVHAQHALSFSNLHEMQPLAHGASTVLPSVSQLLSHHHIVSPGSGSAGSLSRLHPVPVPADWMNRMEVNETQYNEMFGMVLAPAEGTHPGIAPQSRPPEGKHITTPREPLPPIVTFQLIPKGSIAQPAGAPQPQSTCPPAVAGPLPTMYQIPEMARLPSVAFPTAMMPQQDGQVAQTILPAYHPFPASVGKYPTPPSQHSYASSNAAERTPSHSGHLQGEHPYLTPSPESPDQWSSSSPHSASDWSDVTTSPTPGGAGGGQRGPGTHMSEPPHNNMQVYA

SMILES	composite z-score [1]	composite z-score [2]	composite z-score [3]	composite z-score [4]	composite z-score [5]	composite z-score [6]	composite z-score [7]	z-score [8]	composite z-score [9]	composite z-score [10]	composite z-score [11]	z-score [12]	z-score [13]	z-score [14]	composite z-score [15]	z-score [16]	composite z-score [17]	composite z-score [18]	composite z-score [19]	composite z-score [20]
OB1C=CCC(CCc2ccccc2)O1 (stereo not given)	0.0393	-0.334	-0.0883	-0.254	-0.809	-0.995	-0.989	-0.209 (inactive)	-0.393	-0.132	-1.12	-1.95 (inactive)	-2.06 (inactive)	-0.762 (inactive)	-1.05	1.96 (inactive)	-0.192	-0.0988	-1.12	-0.211
Cc1ccc(/C=C/C=O)cc1	0.16	-0.513	-0.0704	0.2	-0.516	-0.0188	-0.452	0.944 (inactive)	-0.0522	0.0156	-0.379	0.427 (inactive)	-4.06 (inactive)	-0.141 (inactive)	-0.1	0.492 (inactive)	-0.123	-0.244	-0.998	-0.135
CC(C)CNC(=O)[C@@]1(Cc2ccccc2I)c2ccccc2C(=O)N(Cc2ccccc2C(F)(F)F)[C@H]1c1ccc(CO)cc1	0.0085	0.0038	-0.118	-0.128	-1.46	0.89	-0.13	0.49 (inactive)	-0.374	-0.236	1.15	-0.618 (inactive)	-0.0802 (inactive)	-0.403 (inactive)	1.6	0.164 (inactive)	-0.101	-0.518	-0.771	-0.201
C=CCC(OC(C)=O)[C@@H]1[C@@H](N(Cc2cc3ccccc3o2)C(=O)Cc2ccc(OC)cc2)c2cc(OCCCO)ccc2N1C(=O)c1ccc2ccccc2c1 (stereo not given in full)	0.0894	0.196	-0.062	0.0575	-0.709	-0.336	-0.0601	-0.194 (inactive)	-0.005	0.0505	-0.843	-0.179 (inactive)	0.568 (inactive)	0.194 (inactive)	-0.266	-0.457 (inactive)	-0.0097	-0.104	-0.379	-0.201
COCCCNC(=O)[C@]1(Cc2ccccc2)N=C(c2ccc(OCCCO)cc2)O[C@@H]1c1ccccc1CN=[N+]=[N-]	0.134	0.719	0.0584	1.03	1.49	1.87	0.837	-2.22 (inactive)	0.88	-0.156	1.55	-2.05 (inactive)	1.05 (inactive)	0.842 (inactive)	3.59	1.03 (inactive)	0.195	0.53	1.08	0.0326
COCCOC(=O)N1C(=O)[C@@]2(c3cc(C#CC4=CCCCC4)ccc31)[C@H](C(N)=O)[C@H]1C(=O)O[C@H](c3ccccc3)[C@H](c3ccccc3)N1[C@@H]2c1ccc(O)cc1	-0.0926	0.368	0.0122	0.683	1.28	0.758	1.11	-0.95 (inactive)	0.416	0.0623	1.55	-1.59 (inactive)	-0.638 (inactive)	0.0591 (inactive)	3.06	0.573 (inactive)	0.725	0.735	1.13	0.0038
CCCCCCc1nc(-c2ccc(-c3ccc(Cl)c(Cl)c3)o2)cc2c1[Si](C(C)C)(C(C)C)O[C@H]2c1ccccc1	0.0771	-0.543	-0.116	-0.379	-0.797	0.501	-0.412	0.213 (inactive)	-0.265	0.0505	0.287	-0.124 (inactive)	-0.45 (inactive)	-1.35 (inactive)	0.424	0.488 (inactive)	-0.196	0.0792	-0.34	-0.249
O=C(CS)NCCCCCNC(=O)[C@@H]1C[C@@H]2C(=O)NCC(=O)N2[C@@H]1c1cccc(OCCO)c1	0.312	0.389	-0.12	-0.161	-0.067	-0.515	1.1	-0.612 (inactive)	-0.188	-0.166	0.701	-5.72 (inactive)	-0.31 (inactive)	-0.485 (inactive)	2.92	2.71 (inactive)	-0.0823	0.271	0.328	-0.0466
CC1CC/C=C\[C@H]2OC34C=CCN(Cc5ccccc5)C(=O)[C@H]3N(C(C)CO)C(=O)[C@@H]4C2C(=O)O1 (stereo not given in full)	-0.504	-0.33	-0.138	0.0852	-0.257	-0.771	1.44	0.251 (inactive)	-0.021	-0.0672	-0.938	-0.875 (inactive)	-1.48 (inactive)	-0.577 (inactive)	0.44	0.524 (inactive)	-0.092	0.392	0.158	-0.0916
CCN(CC)c1ccc(N2CC=CC34O[C@@H]5C=CCOC(=O)[C@@H]5[C@H]3C(=O)N(CCCCCCO)[C@@H]4C2=O)cc1 (stereo not given in full)	0.52	0.19	-0.167	-0.631	-0.489	1.87	1.46	-0.766 (inactive)	-0.263	-0.0296	0.933	-0.259 (inactive)	-0.53 (inactive)	-0.975 (inactive)	2.63	2.24 (inactive)	-0.192	-0.526	-0.136	-0.0987
OCCCC1=CC(C2CC2)N(Cc2cccc(OC(F)(F)F)c2)CC1 (stereo not given)	-0.367	0.406	-0.208	-0.771	-0.464	-0.106	0.677	0.606 (inactive)	-0.658	-0.0373	0.352	-2.88 (inactive)	-2.33 (inactive)	-1.72 (inactive)	0.25	-0.454 (inactive)	-0.264	-0.177	-0.477	-0.157
COc1ccc([Si](C)(C)[C@@H]2[C@@H](CC(=O)N3Cc4ccccc4C[C@H]3CO)O[C@]3(C(=O)N(Cc4cccc(N5CCC5=O)c4)c4ccccc43)[C@H]2C)cc1	-0.0762	0.3	-0.07	0.507	0.596	0.592	1.22	-1.07 (inactive)	0.113	0.35	1.55	0.0342 (inactive)	0.589 (inactive)	1.59 (inactive)	1.95	-0.509 (inactive)	-0.0963	0.954	0.87	0.0227
CCCC=C(CCC)[C@@H](NC(=O)OCC(C)C)c1ccccc1	1.28	-0.122	0.685	0.444	1.33	-0.111	0.762	2.06 (inactive)	2.06	0.152	0.934	0.69 (inactive)	-0.623 (inactive)	1.94 (inactive)	2.01	-1.68 (inactive)	0.678	1.11	1.12	0.548
CC(c1ccccc1)C(O)C1C=CC2C(=O)N(C)C(=O)C2N1NC(=O)OC(C)(C)C (stereo not given)	0.301	0.518	0.225	0.626	1.21	1.91	1.17	1.89 (inactive)	1.14	-0.0645	1.39	0.476 (inactive)	0.0391 (inactive)	0.299 (inactive)	3.43	0.0596 (inactive)	0.12	0.01	1.05	-0.0859
COC(=O)C(CC#Cc1ccc2c(c1)[C@]1(C(=O)N2)[C@H](c2ccccc2OCCO)N2[C@H](c3ccccc3)[C@H](c3ccccc3)OC(=O)[C@H]2[C@@H]1C(N)=O)C(=O)OC	1.88	0.726	0.255	0.774	0.806	1.69	1.32	-1.84 (inactive)	1.84	0.087	1.27	1.31 (inactive)	-0.117 (inactive)	3.7 (inactive)	2.93	1.13 (inactive)	1.11	0.0814	0.895	0.656
COCCOC(=O)N1C(=O)[C@@]2(c3cc(C#CCCO)ccc31)[C@H](c1ccc(OCCO)cc1)N1[C@H](c3ccccc3)[C@H](c3ccccc3)OC(=O)[C@H]1[C@@H]2C(N)=O	-0.139	0.947	-0.0182	0.916	1.16	0.741	1.23	-0.485 (inactive)	0.177	-0.239	1.54	2.66 (inactive)	0.245 (inactive)	6.06 (inactive)	2.78	0.719 (inactive)	-0.0383	0.626	1.08	-0.0436
C=CCC(OC(C)=O)[C@@H]1[C@@H](N(Cc2ccc(-c3cccc(C(F)(F)F)c3)o2)C(=O)Cc2ccc(OC)cc2)c2cc(OCCCO)ccc2N1C(=O)c1ccc2ccccc2c1 (stereo not given in full)	0.0929	-0.404	-0.043	-0.608	-0.654	0.522	-0.125	0.782 (inactive)	0.234	-0.236	-0.485	0.514 (inactive)	0.428 (inactive)	-0.645 (inactive)	0.589	0.315 (inactive)	0.0079	0.397	0.035	-0.127
CC(C)(C)OC(=O)CC[C@@]1(C(=O)N2CCCCC2)N=C(c2ccc(OCCCO)cc2)O[C@@H]1c1ccccc1	0.249	0.615	0.171	0.783	1.68	1.72	1.23	-3.24 (inactive)	1.12	-0.0618	1.54	-1.23 (inactive)	-0.76 (inactive)	-0.95 (inactive)	3.52	-0.223 (inactive)	0.0215	0.318	1.12	-0.0053
